Calls of active or inactive are those of the source. How the source made its calls: active means hit-call score of the fitted dose curve at least 0.9, where 1 is the maximum; inactive means score below 0.9.
Tests used:
[1] = read-out: Monocyte Chemoattractant Protein-1 (MCP1), CCL2 (gene 6347); test: BSK_LPS_MCP1: BioMAP Diversity Plus: LPS Assay for Monocyte Chemoattractant Protein-1 (MCP1) Biomarker Activity (AID 2283081); conditions: primary human HUVEC with PBMC; actives raise or lower the signal
How it was run: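 Secreted MCP-1 read by ELISA at 24 h post-dosing in an LPS-activated co-culture of endothelial cells with peripheral blood mononuclear cells. Fits run in both directions, DMSO as baseline; parallel SRB staining tracks overt cytotoxicity.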

[2] = BSK_LPS_PGE2: BioMAP Diversity Plus: LPS Assay for Prostaglandin E2 (PGE2) Biomarker Activity (AID 2283082); conditions: primary human HUVEC with PBMC; actives raise or lower the signal
How it was run: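 Primary human endothelial cells and blood mononuclear cells, co-cultured with LPS, receive test chemical; PGE2 ELISA follows at 24 h, with SRB-stained parallel cultures flagging cytotoxicity.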

[3] = read-out: Macrophage colony-stimulating factor (MCSF), CSF1 (gene 1435); test: BSK_LPS_MCSF: BioMAP Diversity Plus: LPS Assay for Macrophage colony-stimulating factor (MCSF) Biomarker Activity (AID 2283083); conditions: primary human HUVEC with PBMC; actives raise or lower the signal
How it was run: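 Bidirectional fitting against DMSO was applied to M-CSF levels read by ELISA at 24 h post-dose. The system pairs human umbilical vein endothelium with peripheral blood mononuclear cells; parallel SRB staining tracked cytotoxicity.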

[4] = read-out: Tissue Factor, F3 (gene 2152); test: BSK_LPS_TissueFactor: BioMAP Diversity Plus: LPS Assay for Tissue Factor Biomarker Activity (AID 2283084); conditions: primary human HUVEC with PBMC; actives raise or lower the signal
How it was run: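 Compound was added to an endothelial cell/PBMC co-culture, and after 24 h tissue factor (CD142) was read by ELISA. Gain or loss of signal was fitted against a DMSO baseline, and parallel SRB staining (560 nm) tracked overt cytotoxicity.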

[5] = read-out: Tumor necrosis factor (Homo sapiens) (UniProt P01375); test: BSK_LPS_TNFa: BioMAP Diversity Plus: LPS Assay for Tumour Necrosis Factor alpha (TNFa) Biomarker Activity (AID 2283085); conditions: primary human HUVEC with PBMC; actives raise or lower the signal
How it was run: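 ELISA-based TNFa endpoint in a human endothelial–PBMC co-culture sampled 24 h post-exposure. Curves were fitted in both directions using DMSO as baseline of activity.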

[6] = read-out: Vascular cell adhesion molecule 1 (VCAM1), VCAM1 (gene 7412); test: BSK_LPS_VCAM1: BioMAP Diversity Plus: LPS Assay for Vascular cell adhesion molecule 1 (VCAM1) Biomarker Activity (AID 2283086); conditions: primary human HUVEC with PBMC; actives raise or lower the signal
How it was run: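 Measured by ELISA: VCAM-1 in LPS-activated HUVEC/PBMC co-cultures 24 h after treatment. Values reflect bidirectional fitting with DMSO as baseline.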

CD38, CD38 (gene 952) = test: BSK_SAg_CD38: BioMAP Diversity Plus: SAg Assay for CD38 Biomarker Activity (AID 2283087); conditions: primary human HUVEC with PBMC; actives raise or lower the signal
How it was run: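 Measures CD38 on a human endothelial/PBMC co-culture driven by SEB and TSST-1, 24 h after compound exposure, using ELISA with fluorescence detection; DMSO defines baseline for bidirectional curve fitting.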

CD40, CD40 (gene 958) = test: BSK_SAg_CD40: BioMAP Diversity Plus: SAg Assay for CD40 Biomarker Activity (AID 2283088); conditions: primary human HUVEC with PBMC; actives raise or lower the signal
How it was run: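 CD40 is measured by fluorescence ELISA in an endothelial/PBMC primary human co-culture at 24 h post-dose. Fitting is bidirectional, DMSO baseline. Parallel SRB staining (560 nm) flags cytotoxicity.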

CD69, CD69 (gene 969) = test: BSK_SAg_CD69: BioMAP Diversity Plus: SAg Assay for CD69 Biomarker Activity (AID 2283089); conditions: primary human HUVEC with PBMC; actives raise or lower the signal
How it was run: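 HUVEC co-cultured with PBMC were dosed with chemical, and CD69 was measured by ELISA with fluorescence read-out 24 h later. Bidirectional curve fitting used DMSO as negative control and activity baseline.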

[7] = read-out: Monocyte Chemoattractant Protein-1 (MCP1), CCL2 (gene 6347); test: BSK_SAg_MCP1: BioMAP Diversity Plus: SAg Assay for Monocyte Chemoattractant Protein-1 (MCP1) Biomarker Activity (AID 2283090); conditions: primary human HUVEC with PBMC; actives raise or lower the signal
How it was run: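 Values derive from bidirectional fitting of ELISA-measured MCP1 against DMSO controls. Readings were taken 24 h after dosing human vascular endothelial cells co-cultured with peripheral blood mononuclear cells under superantigen stimulation.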

[8] = read-out: E-selectin (Homo sapiens) (UniProt P16581); test: BSK_SAg_Eselectin: BioMAP Diversity Plus: SAg Assay for Eselectin Biomarker Activity (AID 2283091); conditions: primary human HUVEC with PBMC; actives raise or lower the signal
How it was run: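 Cell-surface E-selectin is read by ELISA at 24 h in the SAg co-culture of HUVEC and PBMC. Curves are fitted in both directions relative to DMSO. Parallel SRB total-protein staining tracks overt toxicity.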

[9] = read-out: Monokine induced gamma interferon (MIG), CXCL9 (gene 4283); test: BSK_SAg_MIG: BioMAP Diversity Plus: SAg Assay for Monokine induced gamma interferon (MIG) Biomarker Activity (AID 2283092); conditions: primary human HUVEC with PBMC; actives raise or lower the signal
How it was run: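 HUVEC plus human PBMC co-culture, chemicals dosed and MIG (CXCL9) quantified by ELISA at 24 h. Bidirectional curve fitting against DMSO as negative control and baseline, so both gain and loss of signal count as activity.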

[10] = BSK_SAg_PBMCCytotoxicity: PBMC Cytotoxicity Assessment in the BioMAP Diversity Plus: SAg Assay (AID 2283093); conditions: primary human HUVEC with PBMC;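 further: fitted both ways against DMSO so a hit may be loss or gain of signal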
How it was run: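 PBMC viability by Alamar Blue reduction, fluorescence read at 546/580 nm after 6 h dye exposure. Cells were dosed 1 h before SEB plus TSST-1 activation (20 ng/mL final each), then held 90 h; endothelial/PBMC human co-culture.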

[11] = BSK_SAg_SRB: Viability Assessment in the BioMAP Diversity Plus: SAg Assay (AID 2283096); conditions: primary human HUVEC with PBMC;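 further: cells read one day after compound addition; hits may be either gain or loss of signal compared with DMSO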
How it was run: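 Compounds were added to a human vascular co-culture of umbilical vein endothelium and PBMC. After 24 h, parallel cultures were fixed with 10% TCA, stained with 0.1% sulforhodamine B and read at 560 nm. Gain or loss of signal was fitted relative to DMSO.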

[12] = BSK_SAg_Proliferation: Cell Proliferation Assessment in the BioMAP Diversity Plus: SAg Assay (AID 2283095); conditions: primary human HUVEC with PBMC;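 further: relative cell number as total protein by SRB absorbance in sub-confluent culture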
How it was run: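 A human primary co-culture of umbilical vein endothelium and blood mononuclear cells receives compound; relative cell number is quantified at 96 h by SRB staining and 560 nm absorbance, with DMSO-referenced bidirectional curve fitting.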

[13] = read-out: Interleukin-8 (IL8), CXCL8 (gene 3576); test: BSK_SAg_IL8: BioMAP Diversity Plus: SAg Assay for Interleukin-8 (IL8) Biomarker Activity (AID 2283094); conditions: primary human HUVEC with PBMC; actives raise or lower the signal
How it was run: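 Primary human endothelial cells with PBMC, exposed 24 h; IL-8 determined by ELISA, analysed bidirectionally relative to DMSO.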

E-selectin (Homo sapiens), sequence (P16581 whole entry, looked up): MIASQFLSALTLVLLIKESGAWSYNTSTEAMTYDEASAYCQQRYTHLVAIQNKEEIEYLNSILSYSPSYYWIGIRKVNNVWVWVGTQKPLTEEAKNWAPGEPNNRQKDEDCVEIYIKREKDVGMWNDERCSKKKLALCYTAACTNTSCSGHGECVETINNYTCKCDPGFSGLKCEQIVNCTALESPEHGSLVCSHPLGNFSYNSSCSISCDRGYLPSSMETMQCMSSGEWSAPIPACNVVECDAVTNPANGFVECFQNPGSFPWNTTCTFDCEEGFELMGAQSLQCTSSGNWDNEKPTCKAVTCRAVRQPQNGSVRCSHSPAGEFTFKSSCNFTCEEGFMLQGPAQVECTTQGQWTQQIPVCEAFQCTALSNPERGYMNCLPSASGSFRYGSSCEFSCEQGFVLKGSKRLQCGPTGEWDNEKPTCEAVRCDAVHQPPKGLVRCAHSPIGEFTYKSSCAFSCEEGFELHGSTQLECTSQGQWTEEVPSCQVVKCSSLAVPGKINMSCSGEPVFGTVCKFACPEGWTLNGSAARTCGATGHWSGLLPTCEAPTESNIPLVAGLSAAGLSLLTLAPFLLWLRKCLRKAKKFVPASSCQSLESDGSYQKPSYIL
Tumor necrosis factor (Homo sapiens), sequence (P01375 whole entry, looked up): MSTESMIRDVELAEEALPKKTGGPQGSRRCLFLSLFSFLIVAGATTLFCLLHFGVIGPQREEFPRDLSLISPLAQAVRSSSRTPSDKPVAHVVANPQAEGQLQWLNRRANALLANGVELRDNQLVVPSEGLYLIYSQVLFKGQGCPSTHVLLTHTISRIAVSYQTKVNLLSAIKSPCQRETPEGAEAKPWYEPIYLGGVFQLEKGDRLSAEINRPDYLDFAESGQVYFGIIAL

Structure (SMILES) | outcome [1] | outcome [2] | outcome [3] | outcome [4] | outcome [5] | outcome [6] | outcome (CD38, CD38 (gene 952)) | outcome (CD40, CD40 (gene 958)) | outcome (CD69, CD69 (gene 969)) | outcome [7] | outcome [8] | outcome [9] | outcome [10] | outcome [11] | AC50 [7] | AC50 [8] | outcome [12] | outcome [13]
CCCCN1C(=O)[C@@H]([C@H](O)C2CCCCC2)NC(=O)C12CCN(Cc1ccc(Oc3ccc(C(=O)O)cc3)cc1)CC2 | inactive | inactive | inactive | inactive | inactive | inactive | inactive | inactive | inactive | inactive | inactive | inactive | inactive | inactive | – | – | – | –
CC[C@H](C)C(=O)O[C@H]1C[C@H](O)C=C2C=C[C@H](C)[C@H](CC[C@@H](O)C[C@@H](O)CC(=O)O)[C@H]21 | inactive | inactive | – | inactive | inactive | inactive | inactive | inactive | inactive | – | – | inactive | inactive | inactive | 14.6 µM (active) | 7.03 µM (active) | inactive | –
Cc1ncc([C@@H](CCCCCCc2ccc3c(n2)NCCC3)CC(=O)O)cn1 | inactive | inactive | inactive | inactive | inactive | inactive | – | inactive | inactive | inactive | inactive | inactive | inactive | inactive | – | – | – | inactive
CCOc1ccc2[nH]cc(C(=O)NCc3ccccc3)c(=O)c2n1 | inactive | inactive | inactive | inactive | inactive | inactive | inactive | inactive | inactive | inactive | inactive | inactive | inactive | inactive | – | – | – | inactive

From PubChem BioAssay (EPA / NIEHS)
